# PubChem BioAssay AID1851 (National Center for Advancing Translational Sciences (NCATS), 2009)
# Values joined by “and” are separate entries in the source; they are usually repeats but may differ in a detail not shown here. Identical values can stand only once. In all, about 16,000 compounds went through this assay and about 5,700 (36%) were called active. About 24% were inconclusive and are not listed. Calls come from the whole dose curve; as a rule, active = well fitted curve in the direction sought with a large enough effect; inconclusive = small, poorly fitted or top-dose-only effect, or effect the other way; inactive = no such curve, though single readings can be large or run the other way. The list shows a part of the results. Where a structure was tested more than once in an assay, its records may differ in their call.
# Target: Cytochrome P450 1A2 (Homo sapiens) (UniProt P05177)
# Assay: Cytochrome panel assay with activity outcomes
# Details: recombinant CYP, pro-luciferin dealkylation, luminescence, p450-cyp1a2; series mostly up to 57.1 µM
# % is set by controls: 0 for no effect and ±100 for the full control effect.
# Chain of Cytochrome P450 1A2 (Homo sapiens) (P05177 whole entry, looked up): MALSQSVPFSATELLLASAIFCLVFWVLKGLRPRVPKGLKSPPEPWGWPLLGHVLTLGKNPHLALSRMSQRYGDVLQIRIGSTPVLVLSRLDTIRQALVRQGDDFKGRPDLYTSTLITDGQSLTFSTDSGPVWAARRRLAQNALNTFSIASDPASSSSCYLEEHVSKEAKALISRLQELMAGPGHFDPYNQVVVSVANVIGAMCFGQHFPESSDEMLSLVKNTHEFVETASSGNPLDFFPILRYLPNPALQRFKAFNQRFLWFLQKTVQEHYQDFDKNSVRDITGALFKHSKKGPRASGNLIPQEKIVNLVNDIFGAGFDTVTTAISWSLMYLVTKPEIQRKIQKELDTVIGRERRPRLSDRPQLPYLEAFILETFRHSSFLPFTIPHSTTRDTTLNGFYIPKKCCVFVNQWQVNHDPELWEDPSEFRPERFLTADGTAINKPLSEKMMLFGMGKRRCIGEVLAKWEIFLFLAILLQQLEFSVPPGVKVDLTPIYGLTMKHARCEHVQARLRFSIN
Structure (SMILES),"activity, negative = inhibition",AC50
O=C(O)c1nnsc1-c1csnn1,-3.7% [at 11.4 µM] (inactive),–
CCn1c(=O)c2[nH]c(-c3ccccc3)nc2n(CC)c1=O,–,1 µM (active)
CC(=O)OC[C@@H]1O[C@@H](O/N=C2/C[C@@H](O)[C@@H](O)[C@@H]3[C@@H]4C(=O)N(C[C@@H]5CCCO5)C(=O)[C@H]4CC[C@H]23)[C@H](OC(C)=O)[C@H](OC(C)=O)[C@@H]1OC(C)=O,-5.84% [at 11.4 µM] (inactive),–
COC(=O)N/N=C\C=C\c1ccc2c(c1)OCO2,–,inactive
CC(C)C[C@@H](N)C(=O)Nc1ccc2ccccc2c1,–,1.58 µM (active)
CC1=C(C)/C(=N\OC(=O)/C=C/c2ccccc2)C=CC1=O,–,14.1 µM (active)
CN(C)S(=O)(=O)c1ccc(C(=O)Nc2ccc(CN3CCCC3)cc2)cc1,–,25.1 µM (active)
CCOc1ccc(NC(=O)N2CCC(C(N)=O)(N3CCCCC3)CC2)cc1,–,inactive
CC1=C(\C=C/C(C)=C/C=C\C(C)=C\C(=O)O)C(C)(C)CCC1,–,inactive and 20 µM (active)
Cc1cc(CNC(=O)[C@H]2C[C@@H]2[C@H](NP(=O)(c2ccccc2)c2ccccc2)c2ccccc2)nn1C,–,inactive
CCOc1cc(C2CC(=O)c3c(ccc4ccccc34)N2)ccc1O (configuration not stated),–,inactive
CCOc1[nH]n(-c2ccccc2)c(=O)c1C=Nc1ccc(Cl)cc1,–,2 µM (active)
Cc1ccc(N2C(=O)c3n[nH]c(C)c3C2c2ccccn2)cc1 (configuration not stated),–,inactive
CC(C)NC[C@H](O)COc1cccc2ccccc12,–,0.2 µM (active)
O=C1COC(c2ccccc2O)=NN1CCCN1CCCC1,-13.6% [at 11.4 µM] (inactive),–
CNC(=O)c1cc2c(cn1)[nH]c1ccccc12,–,0.0501 µM (active)
Cc1noc(N)c1C(=O)Nc1ccc(F)cc1,–,8.91 µM (active)
COC(=O)[C@@H]1C[C@H]1[C@@H](NC(=O)Oc1ccc(F)cc1)c1ccccc1,–,3.16 µM (active)
COC(=O)c1ccc(C(NC(=O)c2ccccc2)[C@]2(C)C[C@H]2C2CCCCC2)cc1 (some centres not stated),–,inactive
O=c1ccnc(SCc2ccc(Cl)cc2)[nH]1,-17.6% [at 11.4 µM] (inactive),–
CCOC(=O)CSc1n[nH]c(NC(=O)c2ccccc2)n1,–,10 µM (active)
CCCCC#Cc1ccccc1CC(=O)Nc1ccccc1,–,2.51 µM (active)
CCN1CCN(c2nc(C)c3c(n2)CCCC3=O)CC1,–,2.24 µM (active)

Structure (SMILES),"activity, negative = inhibition",AC50
COc1ccc(CC(NC(C)=O)C(=O)NC2CCN(C(=O)Nc3ccc(Cl)cc3)CC2)cc1OC (configuration not stated),–,inactive
CCOC(=O)CCN1C(=O)[C@H]2[C@H]3[C@H](O)[C@H](O)C/C(=N/OCC(C)C)[C@H]3CC[C@@H]2C1=O,-11.8% [at 11.4 µM] (inactive),–
CCOC(=O)N/N=C/c1ccc(F)cc1,–,11.2 µM (active)
CCCNC(=O)OC[C@@H]1O[C@H](CCO/N=C\C[C@H]2C=C[C@H](OC(C)=O)[C@@H](COC(C)=O)O2)C=C[C@@H]1Oc1ccc(OC)cc1,-4.67% [at 11.4 µM] (inactive),–
CCOC(=O)c1c(C(C)(C)C)oc2ccc(O)cc12,–,0.251 µM (active)
CSc1nnc(-c2sc(-c3ccccc3)nc2C)n1C,–,11.2 µM (active)
FC(F)(F)c1ccccc1-c1nc(NCCN2CCOCC2)c2ccccc2n1,–,12.6 µM (active)
Cc1ccccc1OC1C(=O)N(Cc2ccc3c(c2)OCO3)C1c1sccc1C (configuration not stated),–,3.16 µM (active)
OCCNc1ncnc2c1ncn2[C@@H]1O[C@@H](CO)[C@H](O)[C@@H]1O,-20.3% [at 11.4 µM] (inactive),–
COCCN1C(=O)C(=O)/C(=C(/O)c2cccc(OC)c2)C1c1ccco1 (configuration not stated),–,inactive
C=CC[C@@H]1C=C[C@@H](O/N=C\[C@@H](OC)[C@H](C)/C=C\CC(=O)OC)[C@@H](CO)O1,-0.319% [at 11.4 µM] (inactive),–
CC1(C)SC(=S)N(Cc2ccc3c(c2)OCO3)C1N(O)C(=O)NC1CCCCC1 (configuration not stated),–,inactive
NC(N)=Nc1ccc(-c2ccc(N=C(N)N)cc2)cc1,-1.39% [at 11.4 µM] (inactive),–
COCc1c(C(=O)OCC(=O)N2c3ccccc3NC(=O)C2(C)C)oc2ccccc12,–,0.562 µM (active)
N/C(CC/C(N)=N/O)=N\O,-17.8% [at 11.4 µM] (inactive),–
CC(CO)Nc1nc(SCc2ccccc2)nc2sc3c(c12)CCC3 (configuration not stated),–,0.2 µM (active)
CC(=O)Nc1ccccc1C(=O)C(=O)O,–,inactive
Cc1cccc(C)c1NC(=O)/C(C#N)=C/c1cccs1,–,12.6 µM (active)
CCCCNC(=O)NS(=O)(=O)c1cnccc1Sc1ccc(Cl)cc1,–,inactive
O=C(CC(=O)c1ccncc1)c1ccccc1,–,0.1 µM (active)
Cn1c(=O)n2n(c1=O)[C@H]1[C@H](O)[C@H]3O[C@H]3C(=O)[C@H]1CC2,-12.9% [at 11.4 µM] (inactive),–
CC(=O)Nc1nonc1NC(=O)c1ccc(C(C)(C)C)cc1,–,1 µM (active)
C[C@@H]1O[C@H](O[C@@H]2[C@H](C)O[C@H](O[C@@H]3[C@H](C)O[C@H](O[C@H]4CC[C@]5(C)[C@@H](CC[C@@H]6[C@H]5C[C@@H](O)[C@]5(C)[C@@H](C7=CC(=O)OC7)CC[C@]65O)C4)C[C@@H]3O)C[C@@H]2O)C[C@H](O)[C@@H]1O,–,inactive

Structure (SMILES),"activity, negative = inhibition",AC50
CC(C)c1cc(C(F)(F)F)nc(NNc2nc(C(C)C)cc(C(F)(F)F)n2)n1,-41.5% [at 11.4 µM] (inactive),–
O=C(Cc1ccccc1)NC1CCN(S(=O)(=O)c2ccc(C(=O)O)cc2)CC1,–,inactive
Cc1cccc(Oc2coc3cc(OC(=O)c4cc5ccccc5oc4=O)ccc3c2=O)c1,–,inactive
FC(F)(F)c1nc(-c2ccncc2)ncc1-c1nnnn1-c1ccccc1,–,25.1 µM (active)
Clc1cnccn1,–,inactive
Cc1n[nH]c(C)c1S(=O)(=O)N1CCC(C(=O)O)CC1,–,inactive
Cc1ccccc1-c1ccc2ncnc(-n3ccnc3)c2c1,–,0.794 µM (active)
COc1ccc(CNc2ncnc3ccc(-c4cccc(C#N)c4)cc23)c(OC)c1,–,3.16 µM (active)
CCc1cccc(N(C)C(N)=Nc2cccc3ccccc23)c1,–,inactive
C[N+](C)(C)c1ncnc2c1ncn2[C@@H]1CCCCO1,2.33% [at 2.29 µM] (inactive),–
CO[C@@H]1COC(=O)[C@H](CCSC)NC(=O)C/C=C\[C@@H](C)COC(=O)[C@@H]2CCCN2C(=O)C/C=C\[C@H]1C,7.24% [at 11.4 µM] (inactive),–
Cn1nc(C(F)(F)F)c(/C=N/OC(=O)c2ccccc2Cl)c1SCc1ccc(Cl)cc1,–,2.82 µM (active)
CCOC(=O)C1=C(c2ccccc2)N=c2s/c(=C\c3cccc(O)c3)c(=O)n2C1c1cccs1 (configuration not stated),–,25.1 µM (active)
Clc1ccc(-c2csc(N3CCC(c4ccccc4)C3)n2)cc1 (configuration not stated),–,3.55 µM (active)
Fc1ccc(Nc2ccnc(-c3ccc4c(c3)OCO4)n2)cc1,–,0.631 µM (active)
c1ccc(CNc2ccnc(-c3cccnc3)n2)cc1,–,0.251 µM (active)
COc1cc2cc(CN(CCCO)S(=O)(=O)c3ccccc3Cl)c(=O)[nH]c2cc1OC,–,inactive
Cc1ccc(C(=O)N/C(=C/C=C/c2ccccc2)C(=O)NCc2ccco2)cc1,–,inactive
CCOC(=O)Nc1ccc2c(c1)N(C(=O)CCN1CCOCC1)c1ccccc1S2,–,inactive
NCC(=O)Nc1ccccc1,–,2.51 µM (active)
COCC(=O)N1CCC2(CC1)CN(C(=O)Nc1cccc(C#N)c1)C2,–,inactive
Cc1cccc(CNc2cc(-c3ccc(C(=O)N(C)C)cc3)ncn2)c1,–,15.8 µM (active)
N[C@@H](Cc1ccc(O)c(O)c1)C(=O)O,–,inactive

Structure (SMILES),"activity, negative = inhibition",AC50
COc1ccc(O[C@H]2C=C[C@@H](c3ccccc3)O[C@H]2CO/N=C2/[C@H]3O[C@@H]3[C@@H](O)[C@H]3[C@H]2CCn2c(=O)n(-c4ccccc4)c(=O)n23)cc1,12.3% [at 11.4 µM] (inactive),–
N[C@H](C(=O)O)[C@@H]1C[C@@H]1C(=O)O,–,inactive
CC(Sc1nc(NCc2ccccc2)nc(N(C)C)n1)C(=O)Nc1ccccc1 (configuration not stated),–,inactive
CCOc1nc(N=C(N)N)nc2c(C)cccc12,–,0.178 µM (active)
Cc1ccc(S(=O)(=O)N[C@H]2COC(=O)[C@@H](Cc3ccccc3)NC(=O)[C@@H](C)COC(=O)C/C=C\[C@@H]2C)cc1,-7.75% [at 11.4 µM] (inactive) and -3.67% [at 11.4 µM] (inactive),–
Cc1nc2cnc(Nc3ccccc3)nc2n(C2CC2)c1=O,–,1 µM (active)
CCN(CC)CCOc1ccc(/C(=C(\Cl)c2ccccc2)c2ccccc2)cc1,–,12.6 µM (active)
CCN(CC)CCNC(=O)Cn1nc(-c2ccc(C)cc2)ccc1=O,–,inactive
COc1ccc2c(c1)Cc1sc(NC(=O)c3ccco3)nc1-2,–,3.16 µM (active)
CN1CCN(c2cc(-c3ccccc3C(F)(F)F)ncn2)CC1,–,12.6 µM (active)
CN(C)c1ncc2nc(-c3ccccc3)c(=O)n(C)c2n1,–,1 µM (active)
CC(N)=NCCCC[C@H](N)C(=O)O,–,inactive
CN1CCCC2(CCN(C(=O)c3cc(C(F)(F)F)cc(C(F)(F)F)c3)CC2)C1,–,inactive
C[C@@H](N1CCOCC1)[C@@](O)(c1ccccc1)c1ccccn1,-2.48% [at 2.29 µM] (inactive),–
COc1ccc(CNc2cc(-c3cccc(NS(C)(=O)=O)c3)ncn2)c(OC)c1,–,15.8 µM (active)
CCOC(=O)c1c(-c2ccccc2)csc1NC(=O)c1cccc(N2C(=O)CCC2=O)c1,–,8.91 µM (active)
CO[C@H]1COC(=O)[C@@H](CCSC)NC(=O)C/C=C\[C@@H](C)[C@H](OC)COC(=O)[C@@H](OCc2ccccc2)/C=C\[C@@H]1C,-4.15% [at 11.4 µM] (inactive),–
O=C(c1ccco1)N1CCC2(CCCN(Cc3ccccc3)C2)CC1,–,inactive
CO/N=C\c1ccc(C(=O)N2[C@H](c3ccc(C)cc3)[C@@H](C)CC[C@H]2C(=O)OC)cc1,-13.4% [at 11.4 µM] (inactive),–
O=C(O)CC[C@@H](C(=O)O)N1C(=O)c2ccccc2C1=O,–,inactive
Cc1nc2cnc(Nc3ccccc3)nc2n(Cc2cccs2)c1=O,–,1.58 µM (active)
CN(C)c1ncc2ncc(=O)n(CCc3ccccc3)c2n1,–,0.794 µM (active)
O=C1C2=C(NC(=S)NC2c2ccc(Cl)cc2)NC(c2ccc(Cl)cc2)N1c1ccc(Cl)cc1 (configuration not stated),–,12.6 µM (active)
